Autophagy HCS: modulators of autophagy. MEF GFP-LC3 puncta imaging; test concentration mostly 10 µM. calls only at 10 µM (by protocol). 0.98% of 190,000 active. AID 463193;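 active = percentage of spot-positive cells more than 3 SD above its plate mean, without a fluorescence outlier flag or 80% toxicity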;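 note: spot-positive cell cutoff set from DMSO-treated cells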
PTEN del growth: suppresses growth of cells with PTEN deletion; HCT116 PTEN-null viability, CellTiter-Glo, 60 h; hits give low values; viability, % at 10 µM; 1.2% of 140,000 active;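 active = viability at or below a set limit, 4 SD under the median of all tested compounds, cut at about 3.7% in these data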;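 note: PTEN knockout HCT116 line with beta catenin targeted HCT116 as companion control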
L major viab: reduces viability of Leishmania major promastigotes | AID 1063 | inhibition, % at 10 µM | resazurin fluorescence viability | 9% of 200,000 active; in the data active = inhibition above about 50%;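 note: promastigotes grown with compound for 44 hours at 28 °C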
Ins promoter up: MIN6 insulin promoter up-regulation | 0.3% of 190,000 active | MIN6 insulin promoter-GFP reporter, high-content imaging; hits give high values | z-score at 5 µM;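 active = z-score above 3 at 5 µM with at least 500 cells counted in the well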
bCat KO growth: beta-catenin-lacking colon tumor cell growth suppression; 1.5% of 140,000 active; viability, % at 10 µM; HCT116 beta-catenin knockout viability, CellTiter-Glo, 60 h; hits give low values;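 active = viability at or under a set limit, the compound median less 4 SD, cut at about 6% in these data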;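 note: 0% = Hyamine 1622 control at 20 µM and 100% = untreated cell control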
Insulin prom inh: TRM-6 insulin promoter activity inhibition | TRM-6 cells (human fetal islet line), insulin promoter-eGFP reporter, imaging; reporter expression induced with tamoxifen | inhibition, % at 2 µM | 0.9% of 130,000 active;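 active = inhibition above the mean plus 3 SD, with well images judged a real hit on visual review, cut at about 60% in these data, passing the limit was not always enough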
The depositor's hits bear a star; i = inactive; ? = inconclusive; · = no result given. A selection: hits, their analogues and other compounds. The true share with any hit is near 9.6%.

SMILES	Autophagy HCS	PTEN del growth	L major viab	Ins promoter up	bCat KO growth	Insulin prom inh
CCn1c(O)c(N=Nc2ccc3ccccc3n2)c2ccccc21	·	·	·	0.49	·	·
Cc1ccc2nc(-c3ccccc3)c(CN3CCSCC3)n2c1	i	·	62.6*	-0.39	·	·
COCCNC(=O)CCCn1c(=O)c2ccccc2n(CC(=O)NCCC2=CCCCC2)c1=O	i	104.7	2.5	-0.48	95.1	·
CN(C)C(=O)C12CCC(C)(c3nc4ccccc4nc31)C2(C)C (configuration not stated)	i	97.4	-7.4	3.42*	98.3	36.8
Cc1ccc(C(=O)CSc2nsc(C)c2C#N)cc1	i	105.2	-6.2	-0.26	90.1	0.0
O=C1CCC2=C(CCCC2=O)N1	i	·	-3.2	-0.43	·	·
CC(C)N1CCc2c(sc(NC(=O)c3cc4cc([N+](=O)[O-])ccc4s3)c2C(N)=O)C1	i	·	100.4*	·	·	-368.4
CC(C)(C)c1ccc(OCCNC(=S)Nc2ccccc2)cc1	i	·	14.5	·	·	·
CC(NC(=S)Nc1ccc(S(=O)(=O)N2CCOCC2)cc1)C1CC2CCC1C2 (configuration not stated)	i	54.6	63.3*	·	69.2	0.0
CC(C)(C)C(=O)Nc1ccccc1C(=O)Nc1ccccn1	i	99.1	1.2	-0.22	97.3	-137.5
CCCn1c(=O)[nH]c(=O)c2c1nc(-c1ccc(OC(F)F)cc1)n2CCN1CCOCC1	i	94.8	-3.2	0.21	95.4	43.2
O=S(=O)(Nc1nc2ccccc2nc1Nc1cccc(S(=O)(=O)N2CCCCC2)c1)c1ccccc1	i	25.6	69.0*	-0.97	32.2	35.1
O=[N+]([O-])c1ccc(-c2cnc(SCc3ccccc3Cl)[nH]2)cc1	i	53.4	26.2	-0.49	61.7	-3.2
COc1ccc(N=CC2=C(Nc3ccc(OC)cc3)c3c(C)nn(-c4ccccn4)c3CC2)cc1	i	·	100.2*	·	·	25.6
CCOC(=O)C1(Cc2ccccc2)CCN(Cc2cc(OC)c3c(c2)OCO3)CC1	i	·	91.1*	-0.3	·	·
CCc1ccc(C(=O)NN(C(=O)c2ccc(CC)cc2)C(C)(C)C)cc1	i	64.1	98.0*	?	76.8	-33.3
COC(=O)C1=C(C)NC2=C(C(=O)CC(C)(C)C2)C1c1cn(Cc2ccc(Br)cc2)nc1-c1ccccc1 (configuration not stated)	i	47.1	99.3*	0.07	40.2	·
C=CCn1c(=O)/c(=C2/Sc3ccccc3N2CC)s/c1=C1/C(=O)NN=C1C	i	·	96.9*	0.68	·	-387.8
O=C1ON=C(c2ccc(Cl)cc2)/C1=C/c1ccc(O)cc1	i	·	65.1*	-0.66	·	·
COc1ccc(C(=O)N/C(=C/c2cccs2)C(=O)NC(C)(C)C)cc1OC	i	·	-0.6	-0.16	·	·
CC(C)C(c1nnnn1Cc1ccc(F)cc1)N1CCN(Cc2ccc3c(c2)OCO3)CC1 (configuration not stated)	i	46.1	67.8*	·	51.9	-121.4
O=C(OCc1nc2scc(-c3ccccc3)c2c(=O)[nH]1)c1cc([N+](=O)[O-])ccc1Cl	i	105.2	41.2	0.08	101.9	-10.3
N#CC1=C(N)SC(N)=C(C#N)C1Cc1ccccc1	i	106.5	55.2*	0.76	94.0	54.5
O=C(NCCCN1CCCC1=O)c1cc2c(s1)CCCCC2	·	·	·	0.67	·	·
CCn1c(SCC(=O)c2ccc(OC)cc2)nnc1C1CC1	i	83.3	-0.3	-0.87	79.4	-15.4
SMILES	Autophagy HCS	PTEN del growth	L major viab	Ins promoter up	bCat KO growth	Insulin prom inh
O=C(Nc1cccc([N+](=O)[O-])c1)c1cnccn1	i	94.8	64.8*	0.02	92.7	-27.0
O=C(Nc1ccccc1)C(=O)Nc1cccnc1	·	·	·	-0.11	·	·
Cc1ccc(CNS(=O)(=O)/C=C/c2ccc3c(c2)OCO3)cc1	i	93.9	-3.1	0.87	104.1	·
CC1CN(C(=O)c2cc(S(=O)(=O)N3CCCC3)c(Cl)cc2Cl)CC(C)O1 (configuration not stated)	i	83.3	-4.2	-0.05	76.6	38.5
CCCCNC(=O)c1cccc2c(=O)c(C)c(-c3ccccc3)oc12	i	56.2	0.6	-1.28	68.7	·
CN1C(=S)SC(C)(C)C1NO (configuration not stated)	i	100.5	-4.9	0.99	94.6	-11.4
COC(=O)C1CCN(C(=O)C(C)Oc2ccc(Cl)cc2Cl)CC1 (configuration not stated)	i	94.5	0.5	1.63	90.5	37.5
